Results reported in PubChem BioAssay (NCATS).
Results filed as inconclusive are left out. Activity calls are given as the source filed them. Unless noted, the call rests on the fitted dose curve; in most records, active means well fitted curve in either direction with a large enough effect (not every such curve was filed as active); inconclusive means small, poorly fitted or top-dose-only effect, or another doubt; inactive means flat fitted curve, though single readings scatter.

How the values were obtained:
[1] = AP1 Signaling Pathway (AID 357); settings: ME-180 AP-1-bla reporter, EGF-induced, beta-lactamase ratio, 5 h; at 17.2 µM (top of the series) unless noted;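 further: ME-180 reporter cells stimulated with EGF at its EC50 level; on the % scale 0 is the no-effect control and ±100 the full control effect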
Method in brief: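 Modulation of EGF-driven AP-1 transcription was assessed with a beta-lactamase reporter in ME-180 cells. Compound and EC50 EGF were co-incubated 5 hours at 37 °C before 2.5-hour CCF4 loading at room temperature and dual-emission reading.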

[2] = NFAT Signaling Pathway (AID 444); settings: Jurkat NFAT-bla M1, carbachol, beta-lactamase ratio, 5 h; at 17.2 µM (top of the series) unless noted;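 further: carbachol stimulus at about its EC50 of 1 µM final; on the % scale 0 is the no-effect control and ±100 the full control effect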
Method in brief: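 Jurkat cells with NFAT-driven β-lactamase reporter and co-expressed M1 receptor, stimulated with carbachol (final 1 uM, ~EC50), compound titration, 5 h at 37 °C. CCF4 loaded 1 h at RT; 460/530 nm ratio gave %activity and AC50.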

[3] = Stat Signaling Pathway (AID 446); settings: ME-180 SIE beta-lactamase reporter, IL-6 stimulated, 5 h; at 17.2 µM (top of the series) unless noted;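 further: ME-180 cervical cancer cells given 40 pM IL-6 alongside compound; SIE-controlled beta-lactamase reporter measured as 460/530 nm FRET emission ratio; on the % scale 0 is the no-effect control and ±100 the full control effect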
Method in brief: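 FRET read-out (405 nm excitation, 460/530 nm emission) of a beta-lactamase reporter under a STAT-inducible element in ME-180 cervical carcinoma cells. Cells with compound receive 40 pM IL-6 for 5 h. Values are normalised to AC90 stimulation and AC90 JAK-inhibitor controls.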

[4] = target: Glucocorticoid receptor (Homo sapiens) (UniProt P04150); assay: GR-GFP Redistribution (AID 450;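 active means compounds whose dose series gives a full or clear partial fitted curve of increased nuclear translocation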; further: potency means the concentration at half of the fitted maximal effect)
[5] = qHTS Assay for Identification of Small Molecule Agonists for Hypoxia Response Element Signaling Pathway (AID 914; active means well fitted activation curve with a large enough effect in the signal ratio, with a control signal flat, not every such curve was filed as active; the % refers to the signal ratio; further: potency means the concentration at half of the fitted maximal effect; on activation: % of control where 0% means no effect); settings: ME-180 (cervical carcinoma) HRE-bla reporter, beta-lactamase ratio, CoCl2, 17 h; activation: hits give high values
Method in brief: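 HRE-bla ME-180 cells with beta-lactamase reporter under hypoxia response element, compounds with EC50 CoCl2 for 17 hours at 37 C. CCF4 substrate, 460nm/530nm emission ratio gave %Activity; AC50 from titration series.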

[6] = target: Guanine nucleotide-binding protein G(i) subunit alpha-1 (Homo sapiens) (UniProt P63096); assay: qHTS Assay for Inhibitors of RGS12 GoLoco Motif Activity (Green Fluorophore) (AID 879; active means well fitted curve in the direction sought with a large enough effect; an effect the other way counts as inactive or inconclusive;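 further: 0% = labeled peptide with Gαi1 and full inhibition = labeled peptide alone without protein; negative values mean loss of peptide binding seen as reduced polarization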)
Method in brief: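 A drop in FITC polarization marked displacement of the FITC-tagged RGS12 GoLoco peptide (10 nM) from Gαi1 (50 nM). Compounds were incubated 10 min at room temperature in Tris pH 7.5 buffer containing 150 mM NaCl, 0.1 mM GDP and 0.05% NP40; unlabeled peptide titration served as control.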

[7] = qHTS Assay for Identification of Small Molecule Agonists for Thrombopoietin (TPO) Signaling Pathway (AID 917; active means well fitted curve in the direction sought with a large enough effect; an effect the other way counts as inactive or inconclusive; further: on the % scale 0 is the no-effect control and ±100 the full control effect)
Method in brief: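 Human TPO receptor–transfected Ba/F3 cells (murine, IL-3-dependent) in IL-3-deficient medium; compounds plus TPO at EC50, 26 pM final; 24 hrs, 37 C; GpIIb-luciferase luminescence after 10 min RT detection.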

[8] = target: Muscarinic acetylcholine receptor M1 (Rattus norvegicus) (UniProt P08482); assay: qHTS Assay for Antagonists of Acetylcholine Muscarinic M1 Receptor: Measurement of IP-One Response (AID 944; active means well fitted curve in the direction sought with a large enough effect; an effect the other way counts as inactive or inconclusive; further: nearly all actives have a fitted effect of over 75% in size)
Method in brief: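 Antagonism was measured as loss of carbachol-driven (EC80) IP1 accumulation in CHO cells carrying rat M1, using a homogeneous IP-One TR-FRET kit read at 620 and 665 nm.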

[9] = target: Pyruvate kinase (Leishmania mexicana) (UniProt Q27686); assay: qHTS Validation Assay for Inhibitors of Leishmania Mexicana Pyruvate Kinase (AID 945; active means well fitted curve in the direction sought with a large enough effect; an effect the other way counts as inactive or inconclusive;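 further: 0% = DMSO only neutral control wells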)
Method in brief: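 Eight-point qHTS titrations in triplicate, data normalized to DMSO neutral control. Reaction: 0.2 nM LmPYK E451W mutant, 0.5 mM PEP, 0.1 mM ADP, 7 mM MgCl2, pH 7.2, one hour at room temperature; luminescent ATP detection.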

[10] = target: Pyruvate kinase PKM (Homo sapiens) (UniProt P14618); assay: qHTS Assay for Activators of Human Muscle Pyruvate Kinase (AID 954; active means well fitted curve in the direction sought with a large enough effect, not every such curve was filed as active;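 further: 0% = uninhibited enzyme and -100% = no enzyme or full thiadiazolimine inhibition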)
Method in brief: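 ATP production by PKM2 detected via luciferase luminescence after 1 h room-temperature reaction (0.1 nM enzyme, PEP at Km 0.5 mM, ADP 0.1 mM, pH 7.2 imidazole buffer). Inhibition scaled to no-enzyme control; activation referenced to 0.3 nM enzyme wells.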

[11] = target: Alpha-galactosidase A (Homo sapiens) (UniProt P06280); assay: Counterscreen for Glucocerebrosidase Inhibitors: qHTS Assay for Human alpha-Galactosidase at pH 4.5 (AID 992; active means well fitted curve in the direction sought with a large enough effect; an effect the other way counts as inactive or inconclusive; further: 0% is about no effect)
Method in brief: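 Fluorogenic 1536-well qHTS at pH 4.5 (citrate, Tween-20): 2 nM enzyme, 80 uM 4-MU-alpha-galactoside, 20 min room temperature, NaOH/glycine stop. Titration 0.7 nM to 77 uM, data normalized to no-enzyme and full-activity controls, Hill-fitted AC50.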

[12] = target: alpha-glucosidase (Oryza sativa, rice) (UniProt Q653V4); assay: Counterscreen for Glucocerebrosidase Inhibitors: qHTS Assay for Rice alpha-Glucosidase at pH 5.0 (AID 997; active means well fitted curve in the direction sought with a large enough effect; an effect the other way counts as inactive or inconclusive;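 further: 0% = full activity with enzyme and -100% = basal without enzyme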)
Method in brief: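 Endpoint fluorogenic assay at pH 5.0: compounds (0.7 nM to 77 uM) titrated against 4 nM rice enzyme and 400 uM 4-MU-alpha-glucoside for 20 min at room temperature; NaOH/glycine stop, read ex 365/em 440 nm, Hill-fitted AC50.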

Chain of Glucocorticoid receptor (Homo sapiens) (P04150 whole entry, looked up): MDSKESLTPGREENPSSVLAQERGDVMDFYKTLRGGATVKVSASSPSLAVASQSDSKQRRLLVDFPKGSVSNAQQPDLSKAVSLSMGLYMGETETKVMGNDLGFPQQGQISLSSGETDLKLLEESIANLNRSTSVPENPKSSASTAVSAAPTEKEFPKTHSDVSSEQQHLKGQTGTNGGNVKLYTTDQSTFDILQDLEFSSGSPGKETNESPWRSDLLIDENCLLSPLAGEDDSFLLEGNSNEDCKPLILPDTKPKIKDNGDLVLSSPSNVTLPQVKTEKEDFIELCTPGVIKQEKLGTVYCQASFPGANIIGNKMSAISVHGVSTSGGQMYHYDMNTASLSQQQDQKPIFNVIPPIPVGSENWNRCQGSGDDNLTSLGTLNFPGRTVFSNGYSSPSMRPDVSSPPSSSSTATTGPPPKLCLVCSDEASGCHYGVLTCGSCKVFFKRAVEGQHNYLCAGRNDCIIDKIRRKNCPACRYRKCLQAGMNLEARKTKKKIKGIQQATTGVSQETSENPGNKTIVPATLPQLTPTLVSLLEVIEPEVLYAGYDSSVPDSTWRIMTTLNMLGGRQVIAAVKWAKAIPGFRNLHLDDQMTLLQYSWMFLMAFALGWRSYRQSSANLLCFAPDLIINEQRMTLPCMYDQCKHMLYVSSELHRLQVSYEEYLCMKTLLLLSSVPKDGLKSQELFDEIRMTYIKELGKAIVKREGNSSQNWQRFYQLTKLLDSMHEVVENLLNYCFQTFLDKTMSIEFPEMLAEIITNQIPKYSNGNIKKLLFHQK
Chain of Alpha-galactosidase A (Homo sapiens) (P06280 whole entry, looked up): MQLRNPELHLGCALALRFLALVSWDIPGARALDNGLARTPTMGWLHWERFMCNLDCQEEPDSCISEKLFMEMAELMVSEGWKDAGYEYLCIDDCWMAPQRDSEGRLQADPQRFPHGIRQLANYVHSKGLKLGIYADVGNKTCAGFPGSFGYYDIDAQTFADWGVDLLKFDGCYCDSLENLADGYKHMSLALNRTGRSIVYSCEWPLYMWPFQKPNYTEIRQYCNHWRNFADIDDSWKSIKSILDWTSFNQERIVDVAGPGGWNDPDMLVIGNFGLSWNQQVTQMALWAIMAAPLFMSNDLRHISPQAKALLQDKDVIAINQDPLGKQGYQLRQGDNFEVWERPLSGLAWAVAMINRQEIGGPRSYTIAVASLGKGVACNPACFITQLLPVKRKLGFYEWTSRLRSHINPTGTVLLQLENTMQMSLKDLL
Chain of Pyruvate kinase (Leishmania mexicana) (Q27686 2-499 E452W): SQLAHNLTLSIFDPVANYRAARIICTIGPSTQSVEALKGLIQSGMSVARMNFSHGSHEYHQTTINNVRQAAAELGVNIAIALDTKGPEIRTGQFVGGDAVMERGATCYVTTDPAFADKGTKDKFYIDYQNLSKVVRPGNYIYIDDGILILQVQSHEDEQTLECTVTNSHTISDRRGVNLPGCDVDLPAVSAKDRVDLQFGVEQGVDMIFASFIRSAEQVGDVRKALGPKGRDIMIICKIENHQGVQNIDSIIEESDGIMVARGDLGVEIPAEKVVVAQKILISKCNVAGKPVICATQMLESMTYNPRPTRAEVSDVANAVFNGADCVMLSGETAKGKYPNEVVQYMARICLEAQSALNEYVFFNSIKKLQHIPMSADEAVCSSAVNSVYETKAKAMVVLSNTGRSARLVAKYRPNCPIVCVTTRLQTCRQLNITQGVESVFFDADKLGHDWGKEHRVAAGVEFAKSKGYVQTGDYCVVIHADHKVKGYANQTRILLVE
Chain of Guanine nucleotide-binding protein G(i) subunit alpha-1 (Homo sapiens) (P63096 whole entry, looked up): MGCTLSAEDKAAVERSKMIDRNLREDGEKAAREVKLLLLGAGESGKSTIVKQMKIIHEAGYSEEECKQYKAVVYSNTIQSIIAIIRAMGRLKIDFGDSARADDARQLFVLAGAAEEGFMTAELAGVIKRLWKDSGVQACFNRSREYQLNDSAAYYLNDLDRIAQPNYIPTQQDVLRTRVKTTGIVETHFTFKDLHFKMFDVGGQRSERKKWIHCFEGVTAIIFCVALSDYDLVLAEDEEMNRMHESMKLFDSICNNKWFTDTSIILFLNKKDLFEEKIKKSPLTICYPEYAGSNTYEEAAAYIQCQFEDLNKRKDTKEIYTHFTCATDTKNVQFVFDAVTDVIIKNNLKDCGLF
Chain of Pyruvate kinase PKM (Homo sapiens) (P14618 whole entry, looked up): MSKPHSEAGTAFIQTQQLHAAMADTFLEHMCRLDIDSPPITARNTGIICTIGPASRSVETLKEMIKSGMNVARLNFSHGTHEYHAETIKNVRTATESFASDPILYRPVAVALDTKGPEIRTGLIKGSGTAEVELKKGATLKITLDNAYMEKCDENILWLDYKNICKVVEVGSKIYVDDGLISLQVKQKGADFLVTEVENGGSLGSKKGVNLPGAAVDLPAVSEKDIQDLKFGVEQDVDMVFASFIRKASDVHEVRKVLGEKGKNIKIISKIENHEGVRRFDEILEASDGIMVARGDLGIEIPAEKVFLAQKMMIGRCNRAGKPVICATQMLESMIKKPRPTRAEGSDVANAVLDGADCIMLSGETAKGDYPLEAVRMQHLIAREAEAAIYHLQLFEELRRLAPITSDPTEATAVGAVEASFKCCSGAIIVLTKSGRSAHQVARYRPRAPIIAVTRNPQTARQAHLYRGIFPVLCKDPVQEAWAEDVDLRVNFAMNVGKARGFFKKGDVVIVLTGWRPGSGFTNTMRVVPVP
Chain of Muscarinic acetylcholine receptor M1 (Rattus norvegicus) (P08482 whole entry, looked up): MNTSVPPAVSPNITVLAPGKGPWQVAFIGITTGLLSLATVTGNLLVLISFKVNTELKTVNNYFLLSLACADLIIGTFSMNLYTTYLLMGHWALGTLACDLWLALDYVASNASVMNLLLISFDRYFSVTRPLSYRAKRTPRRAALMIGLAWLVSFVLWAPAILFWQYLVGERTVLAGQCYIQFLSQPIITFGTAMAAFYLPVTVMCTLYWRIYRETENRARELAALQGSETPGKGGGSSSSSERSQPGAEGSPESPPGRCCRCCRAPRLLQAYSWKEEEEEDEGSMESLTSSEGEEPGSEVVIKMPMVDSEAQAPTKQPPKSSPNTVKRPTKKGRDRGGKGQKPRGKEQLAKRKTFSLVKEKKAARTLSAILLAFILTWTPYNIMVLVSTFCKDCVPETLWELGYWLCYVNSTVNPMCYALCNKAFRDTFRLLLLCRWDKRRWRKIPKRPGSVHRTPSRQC

N#CC12CCCCC1CC1CCCCC1(C#N)N2Cc1cccnc1 (stereo not given)
inactive: activity change, negative = inhibition [1] 11.8% | activity change, negative = inhibition [2] -6.79% | activity, negative = inhibition [3] 4.8% | Potency [4] > 20.6 µM | activation [5] 9.28%

CCN1CCC[C@@H]1CNC(=O)c1c(O)c(Cl)cc(Cl)c1OC
inactive: activity change, negative = inhibition [1] 10.6% [at 38 µM] | activity change, negative = inhibition [2] 2.12% [at 38 µM] | activity, negative = inhibition [3] -20.4% [at 38 µM] | outcome [6] | Potency [7] | Potency [8] | Potency [9] | outcome [10] | outcome [11] | outcome [12]

O=c1cc(N2CCCCC2)nc2n1CCCS2
active: Potency [5] 6.31 µM
inactive: activity change, negative = inhibition [1] -18.5% | activity change, negative = inhibition [2] -21.5% | activity, negative = inhibition [3] -10.2% | Potency [4] > 20.6 µM

COc1ccc(Cn2ccnc2)cc1Br
inactive: activity change, negative = inhibition [1] 4.25% | activity change, negative = inhibition [2] -14% | Potency [4] > 20.6 µM

CCCC(=O)N(Cc1cc2ccccc2[nH]c1=O)c1ccccc1OC
inactive: activity change, negative = inhibition [1] -6.44% | activity change, negative = inhibition [2] 22.4% | activity, negative = inhibition [3] 5.08% | activation [5] -13.3%

CCC(=O)Nc1nc(C)c(Oc2ccccc2)c(=O)[nH]1
inactive: activity change, negative = inhibition [1] 6.64% | activity change, negative = inhibition [2] 9.01% | Potency [4] > 20.6 µM

O=C(Cc1ccccc1)Nc1cccc(-c2nnc(-c3ccco3)o2)c1
inactive: activity change, negative = inhibition [1] -23.3% | activity change, negative = inhibition [2] 11.7% | Potency [4] > 20.6 µM

O=c1c2ccccc2ncn1Cc1ccco1
inactive: activity change, negative = inhibition [1] 14.1% | activity change, negative = inhibition [2] -4.44% | activity, negative = inhibition [3] 2.8% | Potency [4] > 20.6 µM | activation [5] 2.2%

CCc1ccc(NC(=O)CSC2=C(C#N)C(c3ccc4c(c3)OCO4)CC(=O)N2)cc1 (stereo not given)
inactive: activity change, negative = inhibition [1] -19.8% | activity change, negative = inhibition [2] -5.09% | Potency [4] > 20.6 µM

COC(=O)/C(=C1/Oc2cc(C)oc(=O)c2S1)C(F)(F)F
inactive: activity change, negative = inhibition [1] 7.82% | Potency [4] > 20.6 µM
active: activity change, negative = inhibition [2] -131%

Nc1nonc1-c1noc(-c2ccccc2)n1
inactive: activity change, negative = inhibition [1] 7.84% | activity change, negative = inhibition [2] -13.1% | Potency [4] > 20.6 µM

C=C(Br)CN1CCN(CC(=C)Br)CC1
inactive: activity change, negative = inhibition [1] 10.5% | activity change, negative = inhibition [2] -10.3% | Potency [4] > 20.6 µM

CN(CCCCCC(=O)/C=N/O)Cc1ccccc1
inactive: activity change, negative = inhibition [1] 26.2% | activity change, negative = inhibition [2] -28% | Potency [4] > 20.6 µM

COc1ccccc1C1/C(=C(/O)c2ccc(OC(C)C)cc2)C(=O)C(=O)N1c1cc(C)on1 (stereo not given)
inactive: activity change, negative = inhibition [1] -28.1% | activity change, negative = inhibition [2] 27.8% | Potency [4] > 20.6 µM

CC(=O)Oc1oc(-c2ccccc2)nc1/C=N/c1ccccn1
inactive: activity change, negative = inhibition [1] -71.1% | Potency [4] > 20.6 µM
active: activity change, negative = inhibition [2] -130%

CN1C(=O)C2(N=c3ccccc3=N2)c2ccccc21
inactive: activity change, negative = inhibition [1] 15.2% | activity change, negative = inhibition [2] 25.6% | Potency [4] > 20.6 µM

COC(=O)C1C(=O)CC(C)(O)C(C(=O)OC)C1c1ccccc1F (stereo not given)
inactive: activity change, negative = inhibition [1] 0.159% | activity change, negative = inhibition [2] -0.943% | Potency [4] > 20.6 µM

O=C(COc1ccccc1)Nc1ccc(-c2nnc(-c3ccco3)o2)cc1
inactive: activity change, negative = inhibition [1] 6.06% | activity change, negative = inhibition [2] 7.57% | Potency [4] > 20.6 µM

CSc1nc2sc3c(c2c(=O)n1C1CCCCC1)CCN(C)C3
inactive: activity change, negative = inhibition [1] -0.967% | Potency [4] > 20.6 µM
active: activity change, negative = inhibition [2] -81.1%

Clc1ccc(SCc2cn3ccsc3n2)cc1
inactive: activity change, negative = inhibition [1] -22.5% | activity change, negative = inhibition [2] 9.85% | Potency [4] > 20.6 µM

COc1ccc(N(CN2C(=O)C3C4C=CC(C4)C3C2=O)C(=O)c2ccco2)cc1 (stereo not given)
inactive: activity change, negative = inhibition [1] -8.5% | activity change, negative = inhibition [2] 12.6% | Potency [4] > 20.6 µM

N#Cc1c(N)nc(SCC(=O)NCc2ccc3c(c2)OCO3)c(C#N)c1-c1cccs1
inactive: activity change, negative = inhibition [1] -27.2% | activity change, negative = inhibition [2] -13.6% | Potency [4] > 20.6 µM

COc1cc2nc(-c3ccccc3)nc(N3CCCC3)c2cc1OC
inactive: activity change, negative = inhibition [1] 24.5% | activity change, negative = inhibition [2] -11.3% | Potency [4] > 20.6 µM

O=C(NO)c1ccccc1O
inactive: activity change, negative = inhibition [1] -4.21% | activity change, negative = inhibition [2] -9.27% | Potency [4] > 20.6 µM

CSc1nc(N2CCCC2)c2c(c1C#N)CC(C)(C)OC2
inactive: activity change, negative = inhibition [1] -20.7% | activity change, negative = inhibition [2] -19.8% | Potency [4] > 20.6 µM

c1ccc2c(c1)[nH]c1c(N3CCC4(CC3)OCCO4)ncnc12
inactive: activity change, negative = inhibition [1] -1.63% | activity change, negative = inhibition [2] 7.49% | Potency [4] > 20.6 µM

CCN(CC)CCCN1C(=O)C(=O)/C(=C(/O)c2ccc3c(c2)CC(C)O3)C1c1ccncc1 (stereo not given)
inactive: activity change, negative = inhibition [1] 0.667% | activity change, negative = inhibition [2] 13.1% | Potency [4] > 20.6 µM
